48 molecules from PubChem BioAssay (Tox21) can be followed below.

The target of experiment [1] is Acetylcholinesterase (Homo sapiens) (UniProt P22303). Put plainly: Acetylcholinesterase (AChE) small molecule antagonists: enzyme-based qHTS assay (AID 1347397). Note: nearly all actives have a fitted effect of over 55% in size. Note: potency is the fitted concentration of half-maximal effect. Conditions: Potency: AChE enzyme activity inhibition; outcome: AChE enzyme activity inhibition. In short, it runs like this:
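Human recombinant acetylcholinesterase; substrate acetylthiocholine; thiocholine quantified with DTNB (colorimetric). Compound preincubation 30 min RT; reaction 10 min RT.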

The target is the same in experiment [2]. In words: Acetylcholinesterase (AChE) small molecule antagonists: fluorescence cell-based qHTS assay (AID 1347398). Note: nearly all actives have a fitted effect of over 50% in size. Note: potency is the fitted concentration of half-maximal effect. The following applies: Potency: AChE activity; outcome: AChE activity. A digest of the protocol: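 Thiocholine generated from acetylthiocholine by SH-SY5Y cell AChE is detected with Thiolite Green (Ex/Em 490/520 nm) after 40 min at room temperature, following 30 min compound pretreatment at 37 C.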

Experiment [3] has the same target. Put plainly: Acetylcholinesterase (AChE) small molecule antagonists: enzyme-based qHTS assay with human liver microsomes (AID 1347399). Note: nearly all actives have a fitted effect of over 60% in size. The following applies: Potency: qHTS inhibition; outcome: qHTS inhibition. In short, it runs like this: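 Recombinant human AChE (50 mU/mL in the enzyme mix) and human liver microsomes (0.25 mg/mL final) were preincubated with compound and NADPH (0.25 mg/mL final) for 30 min at 37 C. Acetylthiocholine/DTNB was then added; thiocholine was read colorimetrically after 10 min at room temperature.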
(qHTS replaces the single test concentration by a dilution series.)

A number with no mark means an inactive call. Results filed as inconclusive are left out. Active and inactive are the calls of the source. Calls come from the whole dose curve.
% is set by controls: 0 for no effect and ±100 for the full control effect.

Acetylcholinesterase (Homo sapiens), sequence (P22303 whole entry, looked up): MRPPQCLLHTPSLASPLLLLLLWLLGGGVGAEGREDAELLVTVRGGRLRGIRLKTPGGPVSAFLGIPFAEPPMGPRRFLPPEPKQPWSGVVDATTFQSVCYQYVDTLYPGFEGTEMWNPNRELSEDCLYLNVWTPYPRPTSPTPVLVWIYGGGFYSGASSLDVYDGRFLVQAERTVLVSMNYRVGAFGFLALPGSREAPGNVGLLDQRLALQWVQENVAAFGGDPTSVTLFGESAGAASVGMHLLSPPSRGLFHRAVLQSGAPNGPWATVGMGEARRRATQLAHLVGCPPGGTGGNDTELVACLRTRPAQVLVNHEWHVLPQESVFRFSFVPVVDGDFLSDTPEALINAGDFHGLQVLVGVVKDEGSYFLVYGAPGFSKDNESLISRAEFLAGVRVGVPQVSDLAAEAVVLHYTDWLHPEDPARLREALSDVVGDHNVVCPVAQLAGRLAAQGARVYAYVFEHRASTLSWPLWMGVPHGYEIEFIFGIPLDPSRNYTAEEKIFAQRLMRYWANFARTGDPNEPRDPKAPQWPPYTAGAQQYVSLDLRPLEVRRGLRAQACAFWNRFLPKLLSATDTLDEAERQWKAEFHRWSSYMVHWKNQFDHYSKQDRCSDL

As to `Cc1nccn1CC1CCc2c(c3ccccc3n2C)C1=O` (stereo not given), the Potency result in experiment [1] and in experiment [3] was “inactive” throughout. Also, the Potency in experiment [2] was 15.5 µM (active).

In the case of `CCOC(=O)COc1cc(-n2ncc(C(F)(F)F)c(C)c2=O)c(F)cc1Cl`, the Potency result in experiment [1], in experiment [2] and in experiment [3] was “inactive” throughout.

Regarding `CC(=O)c1c(C)cc(C(C)(C)C)cc1C`, the Potency entry in experiment [1], in experiment [2] and in experiment [3] was “inactive” in each case.

Regarding `O=C1CCCN1CCO`, the Potency result in experiment [1], in experiment [2] and in experiment [3] was “inactive” throughout.

For the molecule `CCCCCOC(=O)c1ccc(O)cc1`, the Potency entry in experiment [1], in experiment [2] and in experiment [3] was “inactive” throughout.

Turning to `CC[N+](CC)(CC)CCOc1ccc(/C=C/c2ccccc2)cc1`, the Potency result in experiment [1] and in experiment [3] was “inactive” each time. Further, the Potency in experiment [2] was 34.7 µM (active).

Take `N=C(N=C(N)N)N1CCOCC1`: the Potency result in experiment [1], in experiment [2] and in experiment [3] was “inactive” in each case.

As for `CCCC[N+](C)(CCCC)CCCC`, the Potency result in experiment [1], in experiment [2] and in experiment [3] was “inactive” throughout.

Consider `CCCOC(=O)c1c(Cl)c(Cl)c(Cl)c(Cl)c1C(=O)OCCC`, for which the Potency entry in experiment [1], in experiment [2] and in experiment [3] was “inactive” in each case.

Take `COc1cc(N)ccc1C`: the Potency entry in experiment [1], in experiment [2] and in experiment [3] was “inactive” in each case.

As to `O=P(O)(O)C(O)(Cc1cccnc1)P(=O)(O)O`, the Potency entry in experiment [1], in experiment [2] and in experiment [3] was “inactive” throughout.

Turning to `COc1cc2nc(N3CCN(C(=O)c4ccco4)CC3)nc(N)c2cc1OC`, the values for the activity change, negative = inhibition in experiment [1], in experiment [2] and in experiment [3] were -11.6% [at 23.6 µM], -22.9% [at 23.8 µM] and -0.588% [at 23.6 µM], respectively.

Take `CC1CCN(CCCC(=O)c2ccc(F)cc2)CC1`: the Potency entry in experiment [1] and in experiment [2] was “inactive” throughout.

For the molecule `CCSCC`, the Potency result in experiment [1], in experiment [2] and in experiment [3] was “inactive” each time.

Regarding `CC(=O)C(C)=O`, the Potency result in experiment [1] and in experiment [2] was “inactive” in each case.

In the case of `NC(N)=NN=C(/C=C/c1ccc([N+](=O)[O-])o1)/C=C/c1ccc([N+](=O)[O-])o1`, the Potency result in experiment [1], in experiment [2] and in experiment [3] was “inactive” in each case.

As to `NC(N)=N/N=C/c1c(Cl)cccc1Cl`, the Potency entry in experiment [1] was “inactive”.

Consider `N#CCc1ccccc1[N+](=O)[O-]`, for which the Potency result in experiment [1] and in experiment [2] was “inactive” in each case.

Take `[Cl][Pt-2]([Cl])([Cl])[Cl]`: the Potency in experiment [1] was 17.9 µM (active); in experiment [2] it was 35.7 µM (active).

For `CCCC(=O)C(=O)O`, the Potency result in experiment [1] and in experiment [2] was “inactive” each time.

Turning to `Cc1c(C)c2c(c(C)c1OC(=O)CCC(=O)O)CC[C@@](C)(CCC[C@H](C)CCC[C@H](C)CCCC(C)C)O2`, the Potency entry in experiment [1], in experiment [2] and in experiment [3] was “inactive” in each case.

Regarding `CC(=O)Nc1cccc(N)c1`, the Potency result in experiment [1], in experiment [2] and in experiment [3] was “inactive” throughout.

Turning to `NCCCCCCNCCCCCCN`, the Potency entry in experiment [1] and in experiment [3] was “inactive” throughout. For the same molecule, in experiment [2], the Potency is 39.3 µM (active).

For the molecule `CCOc1ccc2ccccc2c1C(=O)N[C@@H]1C(=O)N2[C@@H]1SC(C)(C)[C@@H]2C(=O)O`, the Potency result in experiment [1], in experiment [2] and in experiment [3] was “inactive” throughout.

Consider `CCN1CCCC1CNC(=O)c1cc(S(=O)(=O)CC)c(N)cc1OC` (stereo not given), for which the Potency in experiment [1] was 15.5 µM (active); in experiment [2], 13.8 µM (active).

With `CSc1nc(NC2CC2)nc(NC(C)(C)C)n1`, the Potency result in experiment [1], in experiment [2] and in experiment [3] was “inactive” throughout.

As for `O=C(OOC(=O)c1ccccc1)c1ccccc1`, the Potency entry in experiment [1], in experiment [2] and in experiment [3] was “inactive” each time.

On to `Cc1ccc(N)cc1O`, for which the Potency entry in experiment [1] and in experiment [2] was “inactive” throughout.

`CCCCCCCCCCCCCCCCCC[N+](C)(C)Cc1ccccc1`: the Potency in experiment [1] was 28.5 µM (active); in experiment [2] it was 71.7 µM (active). For the same molecule, the Potency result in experiment [3] was “inactive”.

For `CCCCCCCCCCCC[N+](C)(C)CCCCCCCCCCCC`, the Potency in experiment [1] is 28.3 µM (active); in experiment [2], 63.3 µM (active). In experiment [3], the Potency result is “inactive”.

On to `CCNC(=O)NCCCOc1cccc(CN2CCCCC2)c1`, for which the Potency entry in experiment [1], in experiment [2] and in experiment [3] was “inactive” throughout.

For `CCC(C)OC(C)CC` (stereo not given), the Potency result in experiment [1], in experiment [2] and in experiment [3] was “inactive” each time.

With `CCCCCOC(=O)CCCC`, the Potency result in experiment [1], in experiment [2] and in experiment [3] was “inactive” in each case.

On to `S=c1[nH]c2ccccc2s1`, for which the Potency result in experiment [1], in experiment [2] and in experiment [3] was “inactive” throughout.

Take `COc1cccc2c1C(=O)c1c(O)c3c(c(O)c1C2=O)C[C@@](O)(C(=O)CO)C[C@@H]3O[C@H]1C[C@H](N)[C@H](O[C@@H]2CCCCO2)[C@H](C)O1`: the Potency result in experiment [1], in experiment [2] and in experiment [3] was “inactive” each time.

On to `CCC(CN)=C(c1ccccc1)c1ccccc1`, for which the Potency result in experiment [1], in experiment [2] and in experiment [3] was “inactive” each time.

`Cc1[nH]c(=O)c(C#N)cc1-c1ccncc1`: the Potency entry in experiment [1], in experiment [2] and in experiment [3] was “inactive” in each case.

Consider `CC(C)C(OC(=O)c1ccccc1)C(C)(C)COC(=O)c1ccccc1` (stereo not given), for which the Potency entry in experiment [1], in experiment [2] and in experiment [3] was “inactive” throughout.

With `COc1c2occc2c(OC)c2c(=O)cc(C)oc12`, the Potency result in experiment [1], in experiment [2] and in experiment [3] was “inactive” throughout.

As for `O=C(O)[C@@H]1CSCN1`, the Potency entry in experiment [1], in experiment [2] and in experiment [3] was “inactive” each time.

Consider `CCCCCCCC(=O)N(C)C`, for which the Potency result in experiment [1], in experiment [2] and in experiment [3] was “inactive” in each case.

Consider `CC1CCC(C(C)(C)O)CC1` (stereo not given), for which the Potency result in experiment [1], in experiment [2] and in experiment [3] was “inactive” throughout.

With `OCCC1CCCCN1` (stereo not given), the Potency entry in experiment [1], in experiment [2] and in experiment [3] was “inactive” in each case.

As to `Cc1cccc(N(C)C)c1`, the Potency result in experiment [1], in experiment [2] and in experiment [3] was “inactive” in each case.

Consider `COC(=O)C1=C(C)NC(C)=C(C(=O)O[C@@H]2CCCN(Cc3ccccc3)C2)[C@@H]1c1cccc([N+](=O)[O-])c1`, for which the Potency result in experiment [1], in experiment [2] and in experiment [3] was “inactive” throughout.

Consider `CCCCNc1ccc(C(=O)OCCN(CC)CC)cc1`, for which the figures for the Potency in experiment [1] and in experiment [2] were 30.9 µM (active) and 2.45 µM (active), respectively. Also, in experiment [3], the Potency result was “inactive”.

For `CCC(=O)C(=O)CC`, the Potency result in experiment [1], in experiment [2] and in experiment [3] was “inactive” throughout.

`Cc1ccc(N(CC2=NCCN2)c2cccc(O)c2)cc1`: the Potency entry in experiment [1], in experiment [2] and in experiment [3] was “inactive” throughout.
